We go through 8 molecules from PubChem BioAssay (NCI).

This is part of a sample that, as a whole, favours compounds with a hit. Of some 83,000 tested, about 20% had one in any assay.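 96-well plates, one dose, 48 hours. Percent growth reported; active if below 10.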 Unmarked numbers belong to inactive results. The source made the active and inactive calls.

Some test systems named below: DU-145 prostate; K-562 leukemia; MALME-3M melanoma; MDA-MB-231 breast; RXF 393 renal; SF-268 CNS; SF-295 CNS; SF-539 CNS; UACC-257 melanoma; M14 melanoma; HCT-15 colon; HT29 colon; SNB-75 CNS; SNB-19 CNS; U251 CNS; PC-3 prostate; SK-MEL-5 melanoma; UACC-62 melanoma; LOX IMVI melanoma; SK-MEL-28 melanoma.
Test in all cases: NCI-60 one-dose screen, 48 h (100 = growth as untreated, 0 = no growth, -100 = all killed)
Settings in all cases: 10 µM unless noted

Consider `CCCCn1c(C)nc2cc(Nc3nc(Cl)nc4nc[nH]c34)ccc21`, for which the growth in the assay on DU-145 prostate was 89.6%; in the assay on K-562 leukemia, 90.3%; in the assay on MALME-3M melanoma, 79.8%; in the assay on MDA-MB-231 breast, 75%; with RXF 393 renal, 81.9%; in the assay with SF-268 CNS it was 92.4%. For the same molecule, the growth in the assay on SF-295 CNS was 74.5%; with SF-539 CNS it was 76.3%; with UACC-257 melanoma, 100%; in the assay on M14 melanoma it was 86.8%; with HCT-15 colon it was 90.7%; in the assay on HT29 colon, 83.6%. The growth was 78.4% in the assay with SNB-75 CNS; 87.4% in the assay on SNB-19 CNS; 77.2% in the assay on U251 CNS; 59.7% with PC-3 prostate; 73.6% with SK-MEL-5 melanoma; 73% in the assay with UACC-62 melanoma. Moreover, the growth is 90.4% with LOX IMVI melanoma and 99.4% in the assay on SK-MEL-28 melanoma.
For the molecule `N#Cc1ccc(NC(=O)Nc2nc3ccc(OC(F)(F)F)cc3s2)cc1`, the growth is 23.1% with DU-145 prostate; 1.23% (active) with K-562 leukemia; -7.94% (active) in the assay on MALME-3M melanoma; -18.4% (active) in the assay with MDA-MB-231 breast; 21.9% in the assay on RXF 393 renal; 21.1% in the assay on SF-268 CNS. The growth with SF-295 CNS was -25.8% (active); in the assay on SF-539 CNS it was 7.97% (active); in the assay on UACC-257 melanoma, -20.7% (active); with M14 melanoma, 5.97% (active); in the assay with HCT-15 colon, 0.568% (active); in the assay on HT29 colon, -3.66% (active). The growth in the assay with SNB-75 CNS is -8.15% (active); in the assay with SNB-19 CNS, 15.1%; with U251 CNS it was 4.34% (active); in the assay on PC-3 prostate, 2.88% (active); in the assay with SK-MEL-5 melanoma, -53.3% (active); with UACC-62 melanoma, 2.82% (active). Besides, the figures for the growth in the assay on LOX IMVI melanoma and in the assay with SK-MEL-28 melanoma were 1.35% (active) and 19.3%, respectively.
As to `CCOC(=O)C1=C(C)NC(SCc2nnc(-c3ccc(Cl)cc3)o2)=NC1c1ccc(Br)cc1` (stereo not given), the growth in the assay with DU-145 prostate was 84.3%; with K-562 leukemia it was 60.7%; in the assay with MALME-3M melanoma, 83.1%; in the assay with MDA-MB-231 breast, 59.8%; in the assay on RXF 393 renal, 75%; with SF-268 CNS, 86.6%. Further, the growth is 73.6% in the assay with SF-295 CNS; 88.7% with SF-539 CNS; 73% in the assay with UACC-257 melanoma; 74% with M14 melanoma; 65.1% with HCT-15 colon; 78.7% with HT29 colon. For the same molecule, the growth with SNB-75 CNS was 67.7%; with SNB-19 CNS, 72%; in the assay on U251 CNS, 65.7%; in the assay on PC-3 prostate, 48.8%; with SK-MEL-5 melanoma it was 51.4%; with UACC-62 melanoma it was 55.3%. The results for the growth with LOX IMVI melanoma and with SK-MEL-28 melanoma were 75% and 81.3%, respectively.
`CCCCCc1c(C)[nH]c(/C=C2\N=C(c3ccc[nH]3)C=C2CC)c1C`: the growth was -94.8% (active) with DU-145 prostate; -75.8% (active) in the assay with K-562 leukemia; -74.9% (active) in the assay with MALME-3M melanoma; -94.3% (active) in the assay on MDA-MB-231 breast; -91% (active) with RXF 393 renal; -75.8% (active) with SF-268 CNS. Also, the growth is -70.9% (active) in the assay with SF-295 CNS; -82.7% (active) in the assay on SF-539 CNS; -84.2% (active) in the assay with UACC-257 melanoma; -96.6% (active) with M14 melanoma; -83.5% (active) with HCT-15 colon; -86.9% (active) with HT29 colon. In addition, the growth with SNB-75 CNS was -81.4% (active); with SNB-19 CNS, -95.4% (active); in the assay with U251 CNS, -95.3% (active); with PC-3 prostate, -89.3% (active); in the assay on SK-MEL-5 melanoma, -96.5% (active); in the assay on UACC-62 melanoma it was -97.4% (active). Besides, the growth with LOX IMVI melanoma was -90.7% (active); in the assay with SK-MEL-28 melanoma, -97.4% (active).
In the case of `CCCCc1n(Cc2ccc3ccccc3n2)cc[n+]1Cc1ccc2ccccc2n1`, the growth in the assay with DU-145 prostate was 40.8%; in the assay with K-562 leukemia, 6.71% (active); with MALME-3M melanoma, -2.99% (active); in the assay on MDA-MB-231 breast, 9.88% (active); in the assay with RXF 393 renal, 20.8%; with SF-268 CNS, 19.9%. Further, the growth was 25.2% in the assay on SF-295 CNS; 16.3% in the assay on SF-539 CNS; -11.9% (active) in the assay with UACC-257 melanoma; 17.1% in the assay with M14 melanoma; 87.8% in the assay on HCT-15 colon; 5.9% (active) with HT29 colon. Besides, the growth with SNB-75 CNS was 17.5%; in the assay with SNB-19 CNS, 10.4%; in the assay on U251 CNS, 11.6%; in the assay with PC-3 prostate, 16.2%; in the assay on SK-MEL-5 melanoma it was -76.3% (active); in the assay with UACC-62 melanoma, -6.58% (active). Also, the growth in the assay on LOX IMVI melanoma is -22.2% (active); in the assay with SK-MEL-28 melanoma, 16.1%.
Take `NC(=O)Nc1ccc2ncnc(Nc3cccc(O)c3)c2c1`: the growth was 90.4% in the assay on DU-145 prostate; 103% in the assay with K-562 leukemia; 121% in the assay with MALME-3M melanoma; 104% with MDA-MB-231 breast; 111% with RXF 393 renal; 85.4% with SF-268 CNS. The growth was 98.1% in the assay with SF-295 CNS; 109% in the assay on SF-539 CNS; 99.8% with UACC-257 melanoma; 102% in the assay with M14 melanoma; 108% in the assay on HCT-15 colon; 106% in the assay on HT29 colon. Also, the growth in the assay with SNB-75 CNS was 102%; in the assay with SNB-19 CNS it was 93.1%; in the assay on U251 CNS it was 87.9%; in the assay on PC-3 prostate, 102%; in the assay with SK-MEL-5 melanoma, 101%; with UACC-62 melanoma it was 105%. For the same molecule, the figures for the growth in the assay with LOX IMVI melanoma and with SK-MEL-28 melanoma were 101% and 114%, respectively.
Turning to `Cc1ccc(NC(=O)c2[nH]c(SCCN(C)C)nc2-c2ccc(F)cc2)cc1Nc1ccc2ncn(C)c(=O)c2c1`, the growth was 80.1% in the assay with DU-145 prostate; 40.2% in the assay on K-562 leukemia; -12.8% (active) in the assay on MALME-3M melanoma; 40.6% with MDA-MB-231 breast; 71.5% in the assay on RXF 393 renal; 71.1% with SF-268 CNS. Also, the growth with SF-295 CNS was 82.9%; in the assay with SF-539 CNS, 65%; in the assay with UACC-257 melanoma, 22%; in the assay on M14 melanoma, 2.94% (active); in the assay on HCT-15 colon it was 65.4%; with HT29 colon, 21.4%. For the same molecule, the growth in the assay with SNB-75 CNS was 66%; in the assay on SNB-19 CNS, 92.4%; in the assay on U251 CNS it was 66.6%; with PC-3 prostate, 88.5%; in the assay with SK-MEL-5 melanoma it was 30.8%; with UACC-62 melanoma it was 12.5%. Also, the growth is 28% in the assay with LOX IMVI melanoma and 16.5% in the assay on SK-MEL-28 melanoma.
`O=C(Nc1ccc(Oc2ccc(Nc3nc4ccccc4s3)cc2)cc1)Nc1ccc(Cl)c(C(F)(F)F)c1`: the growth with DU-145 prostate was 9.51% (active); with K-562 leukemia, 6.86% (active); in the assay with MALME-3M melanoma, 2.78% (active); in the assay on MDA-MB-231 breast, -65.5% (active); with RXF 393 renal, 8.85% (active); with SF-268 CNS, 18.5%. Moreover, the growth is 5.6% (active) in the assay on SF-295 CNS; 9.29% (active) in the assay on SF-539 CNS; -11.6% (active) in the assay with UACC-257 melanoma; -4.56% (active) in the assay on M14 melanoma; 8.45% (active) in the assay on HCT-15 colon; -10.9% (active) in the assay with HT29 colon. Moreover, the growth in the assay with SNB-75 CNS was 16.7%; with SNB-19 CNS, 22.5%; in the assay with U251 CNS, 2.67% (active); in the assay on PC-3 prostate, 3.08% (active); in the assay on SK-MEL-5 melanoma it was -84.8% (active); in the assay on UACC-62 melanoma it was 1.63% (active). Also, the growth in the assay with LOX IMVI melanoma was -88.3% (active); with SK-MEL-28 melanoma, 25.3%.
